Reference: PubChem BioAssay AID493168 (National Center for Advancing Translational Sciences (NCATS), 2011)
Inconclusive results are not listed. Activity calls are given as the source filed them. The call rests on the fitted dose curve; in most records, active means well fitted inhibition curve with a large enough effect; inconclusive means small, poorly fitted or top-dose-only effect, or effect the other way; inactive means flat fitted curve, though single readings scatter.

molecular target: Ubiquitin carboxyl-terminal hydrolase 2 (Homo sapiens) (UniProt O75604); experiment: Confirmation Assay for Inhibitors of Ubiquitin-specific Protease USP2a Using CHOP2 as the Reporter; details: USP2 core, Ub-CHOP2 coupled reporter fluorescence; series mostly up to 38.3 µM; activity change, negative = inhibition: at the top concentration; further: nearly all actives have a fitted effect of over 55% in size;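 on activity change, negative = inhibition: plate controls were DMSO wells for no effect and full inhibition by NEM control for full effect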
Outline: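 USP2 core (10 nM final) was preincubated with compound for 30 min at RT in Tris-HCl pH 8.0, CaCl2, beta-mercaptoethanol, CHAPS. Ub-CHOP2 and reporter substrate (25 nM final each) were added, and fluorescence (Ex 485/Em 531 nm) was read after 60 min.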
Potency means the concentration at half of the fitted maximal effect.

Chain of Ubiquitin carboxyl-terminal hydrolase 2 (Homo sapiens) (O75604 whole entry, looked up): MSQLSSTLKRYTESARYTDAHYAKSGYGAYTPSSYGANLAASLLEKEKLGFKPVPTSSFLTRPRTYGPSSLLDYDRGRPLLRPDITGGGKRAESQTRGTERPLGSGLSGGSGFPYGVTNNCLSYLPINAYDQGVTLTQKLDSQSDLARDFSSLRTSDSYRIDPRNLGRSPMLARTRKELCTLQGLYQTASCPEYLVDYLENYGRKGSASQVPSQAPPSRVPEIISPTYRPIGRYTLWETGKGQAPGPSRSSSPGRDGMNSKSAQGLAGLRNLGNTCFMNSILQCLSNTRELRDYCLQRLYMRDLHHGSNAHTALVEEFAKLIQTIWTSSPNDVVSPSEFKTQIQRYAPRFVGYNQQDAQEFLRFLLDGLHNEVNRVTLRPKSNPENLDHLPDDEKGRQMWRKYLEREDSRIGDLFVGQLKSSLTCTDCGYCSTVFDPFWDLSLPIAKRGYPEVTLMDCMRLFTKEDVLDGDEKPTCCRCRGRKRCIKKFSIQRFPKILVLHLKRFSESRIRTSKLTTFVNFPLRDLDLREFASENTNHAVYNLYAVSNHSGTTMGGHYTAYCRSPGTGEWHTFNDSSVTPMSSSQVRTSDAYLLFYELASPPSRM

Activity change, negative = inhibition, inactive:
COc1ccc(CC(NC(C)=O)C(=O)NC2CCN(c3nc(C)cc(C)c3C#N)CC2)c(OC)c1 (centres undefined) -0.456%, CC1(C)CC(=O)C2=C(C1)Oc1ncn(CCCO)c(=N)c1C2c1ccccc1 (centres undefined) -1.72%, CCOc1ccc2[nH]c(=O)c(CN(Cc3cccs3)Cc3nnnn3C(C)(C)CC)cc2c1 -1.09%, CCC(CO)Oc1cc(NCc2cccc(C)c2)c2ncn(C(C)C)c2c1 (centres undefined) 6.16%, Cc1cc(N2CCC(C(=O)NC3CC3)CC2)nc(-c2ccccc2)n1 4.66%, O=C(NCc1ccccc1)C1CCC1 1.49%, CNC(=O)NC(=O)CSc1ccc(NC(C)=O)cc1 -4.02%, COCCN1Cc2cccc(C(=O)N3CCN(c4cc(C)ccc4C)CC3)c2C1=O -0.0848%, CCN(CC)c1ccc2nc3ccccc3[n+](CC)c2c1 -10.3%, CC(C)(C)NC(=O)CSc1nc(O)cc(=O)n1-c1ccccc1F 4.95%, CCC(C)NC(=O)CSC1=Nc2ccccc2C2=NC(c3ccccc3)C(=O)N12 (centres undefined) 0.631%, O=C(c1ccco1)N1CCN(C(c2cccs2)c2sc3ncnn3c2O)CC1 (centres undefined) 1.39%, Cc1ccc(C)c(S(=O)(=O)c2c(N)n(/N=C/c3ccco3)c3nc4ccccc4nc23)c1 0.424%, CCOC(=O)C1=CN(Cc2cccc(F)c2)S(=O)(=O)NC1c1ccc(Br)cc1F (centres undefined) -4.73%, CC(=O)OCC(=O)Nc1ccc(Cl)cc1Cl 0.0981%, C=CC[C@H](CC(=O)N[C@H](CO)Cc1ccccc1)C(=O)N[C@H](COC(=O)[C@@H](CC=C)CC(=O)OC(C)(C)C)Cc1c[nH]c2ccccc12 -0.7%, O=C(NCCC1=CCCCC1)C1CCCN(S(=O)(=O)c2cnc[nH]2)C1 (centres undefined) 4.26%, COc1ccccc1N1CCN(c2cc(C)nc3nc(C)nn23)CC1 0.0596%, COc1cc(/C=C(/C(=O)c2cccs2)c2nc3ccccc3[nH]2)ccc1O -6.77%, COc1ccc2[nH]c(=O)c(CN(C)C(=O)C3CCCCC3)cc2c1 -0.262%, O=C(CCSCc1ccc(Cl)cc1)NCCc1ccccc1 -2.88%, CCCCC(OC(=O)c1cc2occc2n1C)C(=O)NCC1CCCO1 (centres undefined) 5.21%, CN(C)CCOCCP(=O)(c1ccccc1)c1ccccc1 3.55%, CS(=O)(=O)c1ccc(C(=O)Nc2nc(-c3ccco3)c(-c3ccco3)s2)cc1 -4.86%, CCOc1ccccc1C(=O)Nc1nnc(C(C)C)s1 -2.08%, O=C(Nc1nnc(-c2cccs2)o1)c1cccc(Oc2ccccc2)c1 -18.2%, CC(C)(C)[C@H]1COC(=O)[C@@H](Cc2ccc(F)cc2)C/C=C\C[C@@H](CC(=O)N[C@H](CO)Cc2ccccc2)C(=O)N1 2.33%, COc1ccc2[nH]c(=O)c(CN(Cc3ccco3)Cc3nnnn3Cc3ccccc3)cc2c1 -0.234%, CCSc1nc(N2CCCCC2)c2c(c1C#N)CCCC2 0.094%, C=CC[C@@H](CC(=O)N(CCO)Cc1ccccc1)C(=O)NCCOC(=O)[C@H](CC=C)CC(=O)OC(C)(C)C -0.238%, O=C(Cc1cc(=O)[nH]c(=O)[nH]1)NCC1CCCO1 (centres undefined) 2.54%, Cc1nc2cc3ccccc3cc2c(=O)[nH]1 2.06%, Cc1c(C(=O)NCc2c(F)cc(F)cc2F)oc2ccc(S(=O)(=O)N3CCOCC3)cc12 -1.34%

Potency, active:
COc1ccc(Cc2nnc(NC(=O)Cc3cccs3)s2)cc1 11.7 µM, O=C(O)CC(C(=O)O)N1C(=O)/C(=C/C=C/c2ccco2)SC1=S (centres undefined) 4.14 µM, COc1ccccc1C(=O)n1nc(-c2cccnc2)nc1NCc1ccccc1 5.85 µM, CC[n+]1c(/C=C/N(C)c2ccccc2)n(-c2ccccc2)c2ccc(-c3nc4ccccc4s3)cc21 13.1 µM, N#Cc1c(NC(=O)CSc2ncnc3sccc23)oc(-c2ccco2)c1-c1ccco1 13.1 µM, CC(C)c1ccc(Nc2nnc(SCC(=O)c3nnc(-c4ccccc4)o3)s2)cc1 6.56 µM
